{"source": "paper PMC4336329", "about": "(PLoS ONE, 2015)", "note": "Among all 310,000 compounds or so, about 2,200 (0.71%) showed an effect of 50% or more. Effects have a minus sign here. The sample as a whole holds a higher share of strong results than the screen did."}
{"target": "human ether-à-go-go-related gene (hERG) potassium channel (human, UniProt Q12809)", "sequence (Q12809 whole entry, looked up)": "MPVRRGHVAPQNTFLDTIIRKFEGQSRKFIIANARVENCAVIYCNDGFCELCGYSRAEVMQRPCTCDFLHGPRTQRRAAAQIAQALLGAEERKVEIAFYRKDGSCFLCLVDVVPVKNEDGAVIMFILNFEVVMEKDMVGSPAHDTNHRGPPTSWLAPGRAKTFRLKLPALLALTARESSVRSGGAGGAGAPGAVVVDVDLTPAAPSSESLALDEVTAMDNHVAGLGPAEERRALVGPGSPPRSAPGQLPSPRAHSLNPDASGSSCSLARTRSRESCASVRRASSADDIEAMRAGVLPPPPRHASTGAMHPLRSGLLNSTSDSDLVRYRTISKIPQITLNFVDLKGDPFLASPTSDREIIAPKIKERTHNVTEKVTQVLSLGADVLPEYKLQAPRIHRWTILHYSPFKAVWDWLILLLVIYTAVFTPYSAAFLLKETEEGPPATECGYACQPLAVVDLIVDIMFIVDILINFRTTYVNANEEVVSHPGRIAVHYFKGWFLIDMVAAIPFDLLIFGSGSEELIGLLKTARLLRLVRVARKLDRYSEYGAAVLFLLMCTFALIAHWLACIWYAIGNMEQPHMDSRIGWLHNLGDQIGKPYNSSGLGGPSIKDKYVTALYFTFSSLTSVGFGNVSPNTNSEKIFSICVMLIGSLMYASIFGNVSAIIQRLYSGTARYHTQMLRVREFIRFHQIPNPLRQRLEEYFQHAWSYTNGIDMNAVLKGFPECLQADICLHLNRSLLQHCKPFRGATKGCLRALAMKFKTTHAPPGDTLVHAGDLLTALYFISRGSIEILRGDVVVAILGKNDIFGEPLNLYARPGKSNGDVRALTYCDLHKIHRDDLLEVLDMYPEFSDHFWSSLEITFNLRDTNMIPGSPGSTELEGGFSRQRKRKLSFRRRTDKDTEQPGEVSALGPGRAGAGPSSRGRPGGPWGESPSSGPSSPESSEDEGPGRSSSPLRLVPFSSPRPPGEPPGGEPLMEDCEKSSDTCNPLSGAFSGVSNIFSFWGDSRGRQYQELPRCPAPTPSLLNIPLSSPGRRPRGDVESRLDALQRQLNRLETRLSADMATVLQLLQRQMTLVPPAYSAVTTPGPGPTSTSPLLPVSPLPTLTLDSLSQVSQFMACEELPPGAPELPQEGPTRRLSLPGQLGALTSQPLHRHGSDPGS", "experiment": "primary screen, population patch clamp on CHO cells stably expressing hERG; higher = less effect of the substance", "units": {"hERG current change (%, negative = inhibition) at 1uM": "%"}}
{"compound": "CCOc1cc(C)ccc1OCc1nnc(SCC(=O)c2cccc([N+](=O)[O-])c2)n1CC", "hERG current change (%, negative = inhibition) at 1uM": -1.84}
{"compound": "CCN(CC)c1ccc(C(=O)c2ccccc2C(=O)O)c(O)c1", "hERG current change (%, negative = inhibition) at 1uM": 11.7}
{"compound": "COC(=O)c1[nH]c2ccc(Cl)cc2c1NC(=O)CN1CCC(C(N)=O)CC1", "hERG current change (%, negative = inhibition) at 1uM": 10.6}
{"compound": "COc1ccc(CCN(C)C2CCCN(S(=O)(=O)c3ccccc3)C2)cc1OC", "note": "(stereo not drawn)", "hERG current change (%, negative = inhibition) at 1uM": -64.9}
{"compound": "COc1ccc(C(=O)N2CCN(Cc3ccc4c(c3)OCO4)CC2)cc1[N+](=O)[O-]", "hERG current change (%, negative = inhibition) at 1uM": -6.08}
{"compound": "Clc1ccc(-c2c[n+]3c(n2-c2ccccc2)SCC3)cc1.[Cl-]", "hERG current change (%, negative = inhibition) at 1uM": 3.68}
{"compound": "CNC(=S)NNC(=O)c1ccccc1Br", "hERG current change (%, negative = inhibition) at 1uM": 15.2}
{"compound": "CCCC(c1nnnn1C(C)(C)CC)N1CCN(C2CCCC2)CC1.Cl", "note": "(stereo not drawn)", "hERG current change (%, negative = inhibition) at 1uM": -17.8}
{"compound": "O=C(N/N=C/c1ccc(-c2cccc([N+](=O)[O-])c2)o1)[C@H]1C[C@@H]1c1ccccc1", "hERG current change (%, negative = inhibition) at 1uM": 3.49}
{"compound": "COc1ccc(-c2cc(C3CCN(Cc4cccc(C(F)(F)F)c4)CC3)[nH]n2)cc1", "hERG current change (%, negative = inhibition) at 1uM": -13}
{"compound": "O=C(c1cccc(C(F)(F)F)c1)C1CCCN(Cc2ncc[nH]2)C1", "note": "(stereo not drawn)", "hERG current change (%, negative = inhibition) at 1uM": 11.1}
{"compound": "Cc1cccc(OCC(=O)N2CCN(Cc3ccc([N+](=O)[O-])cc3)CC2)c1.O=C(O)C(=O)O", "hERG current change (%, negative = inhibition) at 1uM": -60.5}
{"compound": "Cn1c(CCN2CCCC2)nc2cc(NS(=O)(=O)c3ccccc3)ccc21", "hERG current change (%, negative = inhibition) at 1uM": 6.41}
{"compound": "O=C1NC(=O)C(CCc2ccncc2)(CCc2ccncc2)C(=O)N1Cc1ccc(F)cc1", "hERG current change (%, negative = inhibition) at 1uM": -78.2}
{"compound": "O=S(=O)(CC(CN1CCCCC1)N1CCCCC1)c1ccccc1", "note": "(stereo not drawn)", "hERG current change (%, negative = inhibition) at 1uM": 6.73}
{"compound": "CCc1ccc(CN2CCC(n3nccc3NC(=O)c3cccc(F)c3)CC2)cc1", "hERG current change (%, negative = inhibition) at 1uM": -78.3}
{"compound": "OC(COc1ccc2c(c1)CCC2)CN1CCN(c2ccccc2F)CC1", "note": "(stereo not drawn)", "hERG current change (%, negative = inhibition) at 1uM": 5.87}
{"compound": "COc1ccc(N(C(=O)Cn2nnc3ccccc32)C(C(=O)NC(C)(C)C)c2ccc(OC)c(O)c2)cc1", "note": "(stereo not drawn)", "hERG current change (%, negative = inhibition) at 1uM": 14.6}
{"compound": "Cc1cccc(NC(=O)c2cc3c(=O)n4ccccc4nc3s2)c1", "hERG current change (%, negative = inhibition) at 1uM": 11.5}
{"compound": "O=C(CN1CCN(Cc2ccccc2)CC1)NCc1ccc(Cl)cc1", "hERG current change (%, negative = inhibition) at 1uM": -13.4}
{"compound": "CCN(CC(=O)NCc1ccc(F)cc1)Cc1nc2ccccc2c(=O)[nH]1", "hERG current change (%, negative = inhibition) at 1uM": -8.93}
{"compound": "CC(C)C(=O)Nc1ccc(NC(=O)c2ccccn2)cn1", "hERG current change (%, negative = inhibition) at 1uM": 12.6}
{"compound": "Cl.N=c1n(CCN2CCCCC2)c2ccccc2n1CC(O)COc1ccccc1", "note": "(stereo not drawn)", "hERG current change (%, negative = inhibition) at 1uM": -32.7}
{"compound": "CC(=O)c1ccccc1OCC(O)CN1CCN(CCN2C(=O)c3cccc4cccc(c34)C2=O)CC1", "note": "(stereo not drawn)", "hERG current change (%, negative = inhibition) at 1uM": -73.5}
{"compound": "O=C(c1ccco1)N1CCN(C(=S)NCc2ccc(F)cc2)CC1", "hERG current change (%, negative = inhibition) at 1uM": -3.27}
{"compound": "Cc1ccc(NC(=S)NC(=O)CC2CC(C)(C)OC2=O)cc1", "note": "(stereo not drawn)", "hERG current change (%, negative = inhibition) at 1uM": 8.78}
{"compound": "COc1ccc(CNCCc2ccc(Cl)cc2)cc1OCc1ccccc1", "hERG current change (%, negative = inhibition) at 1uM": -52.2}
{"compound": "COc1ccc(OC)c(CN2CCN(C(=O)Cc3ccccc3)CC2)c1.O=C(O)C(=O)O", "hERG current change (%, negative = inhibition) at 1uM": 17.6}
{"compound": "O=C(/C=C/c1ccc(Cl)cc1)N1CCN(Cc2ccccc2)CC1", "hERG current change (%, negative = inhibition) at 1uM": -12.8}
{"compound": "O=C(c1cccc(N2C(=O)C3CC=CCC3C2=O)c1)N1CCCc2ccccc21", "note": "(stereo not drawn)", "hERG current change (%, negative = inhibition) at 1uM": -16.3}
{"compound": "CC(C)N(CC#CC(O)(c1ccccc1)c1ccccc1)C(C)C", "hERG current change (%, negative = inhibition) at 1uM": -38.1}
{"compound": "C/C(Cn1nc([N+](=O)[O-])cc1C)=N\\NC(=O)COc1ccccc1[N+](=O)[O-]", "hERG current change (%, negative = inhibition) at 1uM": 7.38}
{"compound": "COc1ccc(CN2CCN(c3ccccn3)CC2)c(OC)c1C.O=C(O)C(=O)O", "hERG current change (%, negative = inhibition) at 1uM": 5.42}
{"compound": "CCOC(=O)N1CCc2c(sc(NC(=O)CN3CCOCC3)c2C(=O)Nc2ccccc2)C1", "hERG current change (%, negative = inhibition) at 1uM": -31.9}
{"compound": "COc1cccc(OC)c1OCCCCN1CCCC1", "hERG current change (%, negative = inhibition) at 1uM": 4.67}
{"compound": "O=C(Cc1ccccc1)NC1CCN(C(=O)NCc2ccccc2)CC1", "hERG current change (%, negative = inhibition) at 1uM": -8.61}
{"compound": "CCOc1cc(S(=O)(=O)N2CCN(CC)CC2)ccc1Cl", "hERG current change (%, negative = inhibition) at 1uM": 6.75}
{"compound": "CC/C(=C\\c1oc2cc3ccccc3cc2[n+]1CC)Nc1ccccc1.[I-]", "hERG current change (%, negative = inhibition) at 1uM": -83.7}
{"compound": "O=C(CCCc1ccccc1)Nc1ccnn1C1CCN(Cc2ccccc2)CC1", "hERG current change (%, negative = inhibition) at 1uM": -18.8}
{"compound": "CC1C=CCC2C(=O)N(c3ccccc3OC(=O)c3cccs3)C(=O)C12", "note": "(stereo not drawn)", "hERG current change (%, negative = inhibition) at 1uM": 9.04}
{"compound": "Cc1cc(O)c(C(C)C)cc1NC(=O)Cn1nc(C)c2ccccc2c1=O", "hERG current change (%, negative = inhibition) at 1uM": -6.85}
{"compound": "OC1(c2ccccc2)c2ccccc2-c2ncccc21", "note": "(stereo not drawn)", "hERG current change (%, negative = inhibition) at 1uM": 5.63}
